Experimental data from PubChem BioAssay (Tox21).
Unmarked numbers belong to inactive results. Inconclusive results are not listed. Entries that show only a call come without a potency. The source made the active and inactive calls. Unless noted, calls follow the shape of the full dose curve.

What was measured:
[1] = Nuclear factor erythroid 2-related factor 2/antioxidant responsive element (Nrf2/ARE) small molecule agonists: luciferase reporter gene qHTS assay in human keratinocytes (AID 1919969); also: nearly all actives have a fitted effect of over 35% in size; also: potency is read from the fitted curve at half-maximal effect
[2] = biological target: Gonadotropin-releasing hormone receptor (Homo sapiens) (UniProt P30968); assay: Human gonadotropin-releasing hormone receptor (GnRHR) small molecule agonists, calcium flux assay in GnRHR-HEK293 cells (AID 1920063); also: nearly all actives have a fitted effect of over 35% in size
Sequence of Gonadotropin-releasing hormone receptor (Homo sapiens) (P30968 whole entry, looked up): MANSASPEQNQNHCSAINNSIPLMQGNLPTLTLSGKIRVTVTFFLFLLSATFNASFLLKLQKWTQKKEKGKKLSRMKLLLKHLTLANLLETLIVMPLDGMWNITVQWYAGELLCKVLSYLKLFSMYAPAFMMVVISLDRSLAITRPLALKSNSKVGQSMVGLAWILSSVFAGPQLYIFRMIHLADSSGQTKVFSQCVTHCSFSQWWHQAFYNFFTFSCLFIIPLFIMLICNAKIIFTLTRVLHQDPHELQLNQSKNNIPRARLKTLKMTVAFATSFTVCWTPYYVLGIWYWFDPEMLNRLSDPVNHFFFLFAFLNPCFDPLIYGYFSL
In short: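 HEK293 cells stably expressing human GnRHR were dye-loaded for 1 h at 37 C. Compound was added in agonist mode and fluorescence (Ex/Em 480/540) recorded kinetically for 3 min. Fifteen concentrations, triplicates.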

[3] = biological target: KiSS-1 receptor (Homo sapiens) (UniProt Q969F8); assay: Human kisspeptin (KISS1R) small molecule agonists, calcium flux assay in KISS1R-HEK293 cells (AID 1920064; active = well fitted activation curve with a large enough effect in the repeat runs)
Sequence of KiSS-1 receptor (Homo sapiens) (Q969F8 whole entry, looked up): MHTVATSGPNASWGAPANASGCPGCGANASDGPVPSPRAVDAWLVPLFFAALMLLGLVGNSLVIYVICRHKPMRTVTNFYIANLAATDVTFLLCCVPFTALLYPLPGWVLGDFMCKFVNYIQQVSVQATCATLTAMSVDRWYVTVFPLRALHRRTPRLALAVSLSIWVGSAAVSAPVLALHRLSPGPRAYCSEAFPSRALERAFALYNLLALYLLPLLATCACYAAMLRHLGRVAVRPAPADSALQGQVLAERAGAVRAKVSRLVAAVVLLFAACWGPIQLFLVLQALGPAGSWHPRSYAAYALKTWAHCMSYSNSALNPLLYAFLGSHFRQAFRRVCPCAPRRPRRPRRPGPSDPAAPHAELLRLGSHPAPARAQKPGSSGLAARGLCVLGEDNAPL
In short: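 HEK293 cells stably expressing human KISS1R were loaded with calcium dye for 1 h at 37 C, then given compound; fluorescence (Ex/Em 480/540) was read kinetically for 3 min. Fifteen concentrations, triplicate.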

[4] = G protein-coupled receptor (GPCR) small molecule agonists, calcium flux assay: HEK293 wild type cell line counter screen (AID 1920065)
In short: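 Wild-type HEK293 cells plated 18 h, loaded with calcium dye 1 h at 37 C, then compounds added in agonist mode (ATP as positive control). Kinetic fluorescence Ex/Em 480/540 recorded 3 min at 1 sec intervals; 15 concentrations, triplicate.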

[5] = p53 small molecule agonists, cell-based qHTS assay with rat liver microsomes (AID 1963578)
In short: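 Rat liver microsome activation: microsomes 0.5 mg/mL, NADPH 0.5 mg/mL final; p53RE-bla cells, 16 h 37 C; LiveBLAzer readout, 2 h RT dark.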

[6] = p53 small molecule agonists, cell-based qHTS assay with rat liver microsomes: qHTS cell viability counter screen (AID 1963580); also: nearly all actives have a fitted effect of over 45% in size
In short: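 p53RE-bla HCT-116 cells (4,000/well) rested 5 h at 37 C, then given Tox21 compounds in DMSO with rat liver microsomes (0.5 mg/mL final) plus NADPH (0.5 mg/mL final) for 16 h at 37 C. Viability read by CellTiter-Glo luminescence after 30 min at room temperature.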

[7] = p53 small molecule agonists, cell-based qHTS assay: qHTS cell viability counter screen (AID 1963581); also: nearly all actives have a fitted effect of over 45% in size
In short: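 p53RE-bla HCT-116 cells, compounds added 5 h after plating and incubated 16 h at 37 C. Cytotoxicity measured in the same wells as intracellular ATP by CellTiter-Glo luminescence after 30 min at room temperature.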

[8] = p53 small molecule agonists, cell-based qHTS assay (AID 1963582; active = well fitted activation curve with a large enough effect in the signal ratio in the repeat runs, not every such curve was filed as active; the % refers to the signal ratio)
In short: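 p53RE-bla reporter cells, compounds added in DMSO after 5 h plating, incubated 16 h at 37 C. Beta-lactamase read via 2 h room-temperature LiveBLAzer B/G FRET substrate, fluorescence intensity.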

[9] = biological target: 5-hydroxytryptamine receptor 2A (Homo sapiens) (UniProt P28223); assay: 5-hydroxytryptamine receptor 2A (HTR2A) small molecule antagonists, cell-based qHTS assay (AID 1963586); also: nearly all actives have a fitted effect of over 45% in size; also: potency is read from the fitted curve at half-maximal effect
Sequence of 5-hydroxytryptamine receptor 2A (Homo sapiens) (P28223 whole entry, looked up): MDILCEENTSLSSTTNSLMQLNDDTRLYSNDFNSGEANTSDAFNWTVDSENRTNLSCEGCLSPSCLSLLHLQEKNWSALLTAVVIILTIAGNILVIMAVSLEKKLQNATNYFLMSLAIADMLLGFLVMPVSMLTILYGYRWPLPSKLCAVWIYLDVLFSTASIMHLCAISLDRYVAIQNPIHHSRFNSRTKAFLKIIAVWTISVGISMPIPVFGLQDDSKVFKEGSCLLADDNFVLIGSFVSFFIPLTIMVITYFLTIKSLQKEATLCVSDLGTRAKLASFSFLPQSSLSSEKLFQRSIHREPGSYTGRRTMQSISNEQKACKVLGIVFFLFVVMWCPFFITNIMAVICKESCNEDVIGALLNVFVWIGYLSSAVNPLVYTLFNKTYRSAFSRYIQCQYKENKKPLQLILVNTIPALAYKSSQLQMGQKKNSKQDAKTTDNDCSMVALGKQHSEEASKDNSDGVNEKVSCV
In short: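 Antagonist-mode intracellular calcium assay: DOI (4 nM) added after 5 min compound pre-incubation at room temperature to dye-loaded HTR2A-CHO cells. Fluorescence followed for 3 min, sampled every second.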

[10] = biological target: 5-hydroxytryptamine receptor 2A (Homo sapiens) (UniProt P28223); assay: 5-hydroxytryptamine receptor 2A (HTR2A) small molecule agonists, cell-based qHTS assay (AID 1963587); also: nearly all actives have a fitted effect of over 30% in size; also: potency is read from the fitted curve at half-maximal effect
In short: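 HTR2A-CHO cells, plated 18 h at 37 C/5% CO2, dye-loaded 1 h at 37 C; compounds in DMSO added by pin tool (agonist mode). Intracellular calcium flux read as kinetic fluorescence on FDSS over 2 min at 1 s intervals.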

[11] = biological target: Muscarinic acetylcholine receptor M1 (Homo sapiens) (UniProt P11229); assay: Cholinergic receptor muscarinic 1 (CHRM1) small molecule antagonists, cell-based qHTS assay (AID 1963588); also: nearly all actives have a fitted effect of over 40% in size
Sequence of Muscarinic acetylcholine receptor M1 (Homo sapiens) (P11229 whole entry, looked up): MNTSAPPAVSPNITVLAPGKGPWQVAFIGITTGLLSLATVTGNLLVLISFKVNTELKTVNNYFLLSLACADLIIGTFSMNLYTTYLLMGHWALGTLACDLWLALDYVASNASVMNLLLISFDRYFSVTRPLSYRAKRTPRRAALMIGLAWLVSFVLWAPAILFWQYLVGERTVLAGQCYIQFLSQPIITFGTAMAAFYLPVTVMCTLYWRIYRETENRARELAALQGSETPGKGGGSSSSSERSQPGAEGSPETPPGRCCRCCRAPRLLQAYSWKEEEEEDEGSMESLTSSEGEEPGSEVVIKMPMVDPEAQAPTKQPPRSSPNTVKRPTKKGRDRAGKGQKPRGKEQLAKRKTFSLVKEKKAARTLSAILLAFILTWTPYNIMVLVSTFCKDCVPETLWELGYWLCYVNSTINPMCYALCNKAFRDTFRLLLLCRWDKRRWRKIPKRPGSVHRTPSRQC
In short: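 CHRM1-CHO calcium-flux assay, antagonist mode. Cells were seeded 18 h, dye-loaded 1 h at 37 C and given compound for 5 min at RT, then acetylcholine was added at 50nM. FDSS fluorescence was read 3 min; 15 concentrations, three runs.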

[12] = biological target: Muscarinic acetylcholine receptor M1 (Homo sapiens) (UniProt P11229); assay: Cholinergic receptor muscarinic 1 (CHRM1) small molecule agonists, cell-based qHTS assay (AID 1963589); also: nearly all actives have a fitted effect of over 35% in size
In short: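 CHO cells stably expressing human CHRM1 were loaded with calcium dye for 1 h at 37 C, then compound was added in agonist mode. Intracellular calcium fluorescence was followed kinetically at 1 s intervals. Fifteen concentrations were tested in three independent runs.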

[13] = cAMP Responsive Elements (CRE) small molecule agonists, cell-based qHTS assay (AID 1963590)
In short: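 CRE-bla HEK 293T cells, 2,000/well in DMEM with 10% dialyzed FBS and 25 mM HEPES, pre-incubated 18 h at 37 C, then exposed to compound 3 h at 37 C. Beta-lactamase reporter read with LiveBLAzer B/G FRET substrate after 2 h at room temperature.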

[14] = cAMP Responsive Elements (CRE) small molecule antagonists, cell-based qHTS assay (AID 1963591; active = well fitted inhibition curve with a large enough effect in the signal ratio in the repeat runs, not every such curve was filed as active; the % refers to the signal ratio)
In short: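 CRE-bla HEK293T cells plated 18 h, then given compound plus NKH477 at 0.25 uM final for 3 h at 37C. Beta-lactamase reporter read with LiveBLAzer B/G FRET substrate after 2 h at room temperature.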

[15] = biological target: Beta-2 adrenergic receptor (Homo sapiens) (UniProt P07550); assay: Adrenergic beta2 receptor (ADRB2) small molecule antagonists, cell-based qHTS assay (AID 1963592); also: series mostly up to about 92 µM; nearly all actives have a fitted effect of over 50% in size
Sequence of Beta-2 adrenergic receptor (Homo sapiens) (P07550 whole entry, looked up): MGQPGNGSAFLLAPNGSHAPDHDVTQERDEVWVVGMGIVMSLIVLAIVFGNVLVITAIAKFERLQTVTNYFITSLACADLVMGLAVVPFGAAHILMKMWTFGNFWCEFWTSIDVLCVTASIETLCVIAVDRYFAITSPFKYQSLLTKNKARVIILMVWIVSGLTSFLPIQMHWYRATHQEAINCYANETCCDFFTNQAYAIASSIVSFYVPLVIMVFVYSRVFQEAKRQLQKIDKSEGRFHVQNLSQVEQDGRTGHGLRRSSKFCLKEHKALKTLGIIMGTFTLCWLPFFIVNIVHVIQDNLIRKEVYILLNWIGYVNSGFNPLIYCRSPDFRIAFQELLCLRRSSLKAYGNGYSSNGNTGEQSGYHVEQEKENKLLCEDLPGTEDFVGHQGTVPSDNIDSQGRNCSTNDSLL
In short: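 Cells (CHO, stable ADRB2 overexpression) incubated 18-20hr at 37C; compounds added from DMSO; agonist mix (1nM isoproterenol, 100uM IBMX, 25uM Ro-20-1724) added; 0.5hr RT; d2-cAMP and anti-cAMP-cryptate added; 1hr RT; 665/615 nm read.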

[16] = biological target: D(2) dopamine receptor (Homo sapiens) (UniProt P14416); assay: Dopamine D2 receptor (DRD2) small molecule agonists, cell-based qHTS assay (AID 1963594); also: nearly all actives have a fitted effect of over 35% in size
Sequence of D(2) dopamine receptor (Homo sapiens) (P14416 whole entry, looked up): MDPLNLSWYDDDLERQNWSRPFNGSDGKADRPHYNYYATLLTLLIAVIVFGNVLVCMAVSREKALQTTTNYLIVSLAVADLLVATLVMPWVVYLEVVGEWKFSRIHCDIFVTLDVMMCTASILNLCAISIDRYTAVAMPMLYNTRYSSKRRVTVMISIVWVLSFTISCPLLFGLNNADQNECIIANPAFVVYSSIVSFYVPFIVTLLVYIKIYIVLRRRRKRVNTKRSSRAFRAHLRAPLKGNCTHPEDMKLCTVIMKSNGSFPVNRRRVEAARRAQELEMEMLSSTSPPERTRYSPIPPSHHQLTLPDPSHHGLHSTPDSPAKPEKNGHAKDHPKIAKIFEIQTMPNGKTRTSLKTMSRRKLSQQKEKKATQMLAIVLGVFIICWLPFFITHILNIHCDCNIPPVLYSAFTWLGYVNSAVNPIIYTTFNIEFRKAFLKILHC
In short: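 HEK293 cells stably expressing DRD2 were cultured 24 h at 37 C, then given Ro20-1724 (0.1 mM final) and compounds for 10 min at room temperature. NKH477 (200nM) was then added for 30 min. cAMP was read by HTRF.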

[17] = biological target: D(2) dopamine receptor (Homo sapiens) (UniProt P14416); assay: Dopamine D2 receptor (DRD2) small molecule antagonists, cell-based qHTS assay (AID 1963595; active = well fitted inhibition curve with a large enough effect in the signal ratio in the repeat runs, with a control signal flat; the % refers to the signal ratio)
In short: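 Human DRD2 antagonist qHTS measuring cAMP by HTRF. The cells are exposed to compound for 10 min, then to NKH477 (200 nM) and quinpirole (12 nM) for 30 min at RT, with Ro20-1724 (0.1 mM) present throughout.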

[18] = p53 small molecule agonists, cell-based qHTS assay with human liver microsomes: qHTS cell viability counter screen (AID 1963579); also: nearly all actives have a fitted effect of over 45% in size
In short: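 Luminescent CellTiter-Glo read-out, 30 min at room temperature, gauged cytotoxicity in p53RE-bla cells exposed 16 h at 37 C to DMSO-dissolved compounds with metabolic activation by human liver microsomes and NADPH, each 0.5 mg/mL final.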

[19] = biological target: Beta-2 adrenergic receptor (Homo sapiens) (UniProt P07550); assay: Adrenergic beta2 receptor (ADRB2) small molecule agonists, cell-based qHTS assay (AID 1963593);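 also: CHO cells stably overexpressing human ADRB2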
In short: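 CHO cells stably over-expressing ADRB2 were plated overnight at 37C, then dosed with compounds plus a stimulation mix containing 100uM IBMX and 25uM Ro-20-1724 for 0.5hr at room temperature. cAMP was measured by HTRF competition, 1hr.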

| SMILES | Potency [1] | Potency [2] | Potency [3] | Potency [4] | Potency [5] | Potency [6] | Potency [7] | Potency [8] | Potency [9] | Potency [10] | Potency [11] | Potency [12] | Potency [13] | Potency [14] | Potency [15] | Potency [16] | Potency [17] | Potency [18] | Potency [19] |
| --- | --- | --- | --- | --- | --- | --- | --- | --- | --- | --- | --- | --- | --- | --- | --- | --- | --- | --- | --- |
| S=C=NCc1ccccc1 | 27600 nM (active) | inactive | inactive | inactive | inactive | inactive | inactive | inactive | inactive | inactive | inactive | inactive | inactive | inactive | inactive | inactive | inactive |  |  |
| O=C(Nc1ccccc1)c1ccccc1I | inactive | inactive | inactive | inactive |  | inactive | inactive |  | inactive | inactive | inactive | inactive | inactive | inactive | inactive | inactive | inactive | inactive |  |
| COc1ncc(F)c2nc(S(=O)(=O)Nc3c(F)cccc3F)nn12 | inactive | inactive | inactive | inactive |  | inactive | inactive |  | inactive | inactive | inactive |  | inactive | inactive | inactive | inactive | inactive | inactive | inactive |
| COc1cc(C[C@@H](C)N)c(OC)cc1C | inactive | inactive | inactive | inactive |  | inactive | inactive |  | 1.3 nM (active) | 10.5 nM (active) | inactive | inactive | inactive | inactive |  |  | inactive | inactive |  |
| O=C(NC(O)C(Cl)(Cl)Cl)NC(O)C(Cl)(Cl)Cl (centres undefined) | inactive | inactive | inactive | inactive |  | inactive | inactive |  |  | inactive | inactive |  | inactive | inactive | inactive | inactive | inactive | inactive | inactive |
| O=C(O)C(Br)(Br)Br | inactive | inactive | inactive | inactive |  | inactive | inactive |  | inactive | inactive |  | inactive | inactive | inactive | inactive | inactive | inactive | inactive | inactive |
